# PubChem BioAssay (NCI)
# This is part of a sample that, as a whole, favours compounds with a hit. Of some 79,000 tested, about 15% had one in any assay. Values without a mark were called inactive. Active and inactive are the calls of the source. Cut-off read from the data, not from the text of the source: active = growth inhibition above about 70%; inactive = the rest.
# Key:
# [1] = NCI Yeast Anticancer Drug Screen. Data for the wt1 strain (AID 149);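 note: 0% = growth of vehicle-treated wt1 cultures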; settings: S. cerevisiae wt1 strain (SPY 50644) growth inhibition, active compounds read high
# How it was run: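 wt1 yeast, compound-treated; % growth inhibition vs vehicle control.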
# [2] = NCI Yeast Anticancer Drug Screen. Data for the rad50EPP+ strain (AID 151);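 note: 0% = growth of vehicle-treated control cultures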; settings: S. cerevisiae rad50 mutant strain, active compounds read high
# How it was run: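 rad50EPP+ yeast treated with test compounds. Readout: growth vs vehicle control.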
# [3] = NCI Yeast Anticancer Drug Screen. Data for the mgt1 strain (AID 153); settings: S. cerevisiae mgt1 mutant growth inhibition, active compounds read high
# How it was run: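 Growth inhibition relative to vehicle controls was scored for the mgt1 yeast strain after compound exposure.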
# [4] = NCI Yeast Anticancer Drug Screen. Data for the rad50 strain (AID 155);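 note: 0% = growth of vehicle-only cultures of the same strain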; settings: S. cerevisiae rad50 strain growth inhibition, active compounds read high
# How it was run: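 Genetically altered yeast (DNA repair pathway); compound treatment; growth inhibition vs vehicle ctrl.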
# [5] = NCI Yeast Anticancer Drug Screen. Data for the mec2-1 strain (AID 157); settings: S. cerevisiae mec2-1 strain, active compounds read high
# How it was run: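 Growth inhibition is read against vehicle-treated controls after compound exposure of the mec2-1 yeast strain, which is defective in DNA damage repair or cell cycle control.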
# [6] = NCI Yeast Anticancer Drug Screen. Data for the rad14 strain (AID 159);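 note: 0% = growth of vehicle-treated control cultures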; settings: S. cerevisiae rad14 strain growth inhibition, active compounds read high
# How it was run: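 Test compounds were applied to a repair-deficient yeast strain. Its growth was then compared with that of cultures given vehicle alone, and inhibition was expressed relative to those controls.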
# [7] = NCI Yeast Anticancer Drug Screen. Data for the sgs1 mgt1 strain (AID 161);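 note: 0% = growth of cultures given vehicle only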; settings: S. cerevisiae sgs1 mgt1 strain, active compounds read high
# How it was run: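 Percent growth inhibition was derived by comparing compound-exposed mutant yeast with vehicle-exposed cultures. The strain carries alterations in DNA damage repair.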
# [8] = NCI Yeast Anticancer Drug Screen. Data for the CLN2oe strain (AID 163);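 note: 0% = growth of vehicle-only control cultures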; settings: S. cerevisiae CLN2oe strain, active compounds read high
# How it was run: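 Compound-treated yeast; growth vs vehicle ctrl = % inhibition. Genetically altered strain (cell-cycle control).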
# [9] = NCI Yeast Anticancer Drug Screen. Data for the cln2 rad14 strain (AID 165);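 note: 0% = growth equal to vehicle treated cultures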; settings: S. cerevisiae cln2 rad14 strain, active compounds read high
# How it was run: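 Growth inhibition, relative to vehicle-treated controls, is the read-out. The test organism is a yeast strain with defined genetic alterations, cln2 rad14.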
# [10] = NCI Yeast Anticancer Drug Screen. Data for the bub3 strain (AID 167); settings: S. cerevisiae bub3 mutant strain, active compounds read high
# How it was run: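 Yeast carrying a defined mutation is treated with each compound, and growth is compared with that of vehicle-exposed cells to give inhibition.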
# [11] = NCI Yeast Anticancer Drug Screen. Data for the wt2 strain (AID 169);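 note: 0% = growth of vehicle-treated yeast cultures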; settings: S. cerevisiae wt2 strain growth inhibition, active compounds read high
# How it was run: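 Compound exposure of yeast; growth compared with vehicle controls; inhibition reported.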
# [12] = NCI Yeast Anticancer Drug Screen. Data for the mlh1 strain (AID 171);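 note: 0% = growth of vehicle-treated control cultures of the same strain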; settings: S. cerevisiae mlh1 strain growth inhibition, active compounds read high
# How it was run: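 Compounds are applied to a genetically altered yeast strain, and its growth is compared with that of vehicle-treated cultures to give percent inhibition.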
# [13] = NCI Yeast Anticancer Drug Screen. Data for the sgs1 strain (AID 173);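 note: 0% = growth of vehicle-only control cultures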; settings: S. cerevisiae sgs1 mutant, active compounds read high
# How it was run: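 Compounds applied to genetically altered yeast; growth compared with vehicle-treated cultures to give % inhibition.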
# [14] = NCI Yeast Anticancer Drug Screen. Data for the mlh1 rad18 strain (AID 175); settings: S. cerevisiae mlh1 rad18 strain growth inhibition, active compounds read high
# How it was run: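 Cells of a genetically altered yeast strain, deficient in DNA damage repair, were treated with compound. Their growth was then compared with that of vehicle-treated cultures to give inhibition.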
# [15] = NCI Yeast Anticancer Drug Screen. Data for the rad18 strain (AID 177); settings: S. cerevisiae rad18 mutant growth inhibition, active compounds read high
# How it was run: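 Compounds are applied to a repair-deficient yeast strain, and growth is compared with that of vehicle-treated cultures to give percent inhibition.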
# [16] = NCI Yeast Anticancer Drug Screen. Data for the rad52 strain (AID 147);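 note: 0% = growth of vehicle-treated control cultures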; settings: S. cerevisiae rad52 mutant growth inhibition, active compounds read high
# How it was run: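 DNA repair-defective yeast; compound exposure; growth scored against vehicle controls.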
# [17] = at 5.0 µM (retest, dose inferred, filed as 0.5)
# [18] = at 50.0 µM (retest, dose inferred, filed as 5.0)
compound,measurement,setting,value
CCOC(=O)CC1(C(=O)OCC)c2[nH]c3ccccc3c2CCN1Cc1ccccc1 (stereo not drawn),growth inhibition,[1]; at 1.2 µM,-3%
same,growth inhibition,[1]; at 3.7 µM,-2%
same,growth inhibition,[1]; at 11.0 µM,-1%
same,growth inhibition,[1]; at 33.0 µM,-5%
same,growth inhibition,[1]; at 100.0 µM,42%
same,growth inhibition,[2]; at 1.2 µM,-7%
same,growth inhibition,[2]; at 3.7 µM,-7%
same,growth inhibition,[2]; at 11.0 µM,-11%
same,growth inhibition,[2]; at 33.0 µM,-9%
same,growth inhibition,[2]; at 100.0 µM,0%
same,growth inhibition,[3]; at 1.2 µM,-2%
same,growth inhibition,[3]; at 3.7 µM,-1%
same,growth inhibition,[3]; at 11.0 µM,1%
same,growth inhibition,[3]; at 33.0 µM,3%
same,growth inhibition,[3]; at 100.0 µM,50%
same,growth inhibition,[4]; at 1.2 µM,-2%
same,growth inhibition,[4]; at 3.7 µM,-2%
same,growth inhibition,[4]; [17],50%
same,growth inhibition,[4]; at 11.0 µM,5%
same,growth inhibition,[4]; at 33.0 µM,5%
same,growth inhibition,[4]; [18],50%
same,growth inhibition,[4]; at 50.0 µM,70.9% (active)
same,growth inhibition,[4]; at 100.0 µM,38%
same,growth inhibition,[5]; at 1.2 µM,-3%
same,growth inhibition,[5]; at 3.7 µM,-4%
same,growth inhibition,[5]; [17],13%
same,growth inhibition,[5]; at 11.0 µM,-5%
same,growth inhibition,[5]; at 33.0 µM,-2%
same,growth inhibition,[5]; [18],13%
same,growth inhibition,[5]; at 50.0 µM,61.2%
same,growth inhibition,[5]; at 100.0 µM,50%
same,growth inhibition,[6]; at 1.2 µM,1%
same,growth inhibition,[6]; at 3.7 µM,1%
same,growth inhibition,[6]; at 11.0 µM,1%
same,growth inhibition,[6]; at 33.0 µM,3%
same,growth inhibition,[6]; at 100.0 µM,33%
same,growth inhibition,[7]; [17],43%
same,growth inhibition,[7]; [18],43%
same,growth inhibition,[7]; at 50.0 µM,62%
same,growth inhibition,[8]; at 1.2 µM,-1%
same,growth inhibition,[8]; at 3.7 µM,2%
same,growth inhibition,[8]; at 11.0 µM,4%
same,growth inhibition,[8]; at 33.0 µM,12%
same,growth inhibition,[8]; at 100.0 µM,74% (active)
same,growth inhibition,[9]; [17],-4%
same,growth inhibition,[9]; [18],-4%
same,growth inhibition,[9]; at 50.0 µM,74% (active)
same,growth inhibition,[10]; at 1.2 µM,-3%
same,growth inhibition,[10]; at 3.7 µM,-7%
same,growth inhibition,[10]; [17],6%
same,growth inhibition,[10]; at 11.0 µM,8%
same,growth inhibition,[10]; at 33.0 µM,26%
same,growth inhibition,[10]; [18],6%
same,growth inhibition,[10]; at 50.0 µM,55.1%
same,growth inhibition,[10]; at 100.0 µM,37%
same,growth inhibition,[11]; at 1.2 µM,-1%
same,growth inhibition,[11]; at 3.7 µM,0%
same,growth inhibition,[11]; at 11.0 µM,0%
same,growth inhibition,[11]; at 33.0 µM,2%
same,growth inhibition,[11]; at 100.0 µM,45%
same,growth inhibition,[12]; at 1.2 µM,-4%
same,growth inhibition,[12]; at 3.7 µM,-3%
same,growth inhibition,[12]; at 11.0 µM,-2%
same,growth inhibition,[12]; at 33.0 µM,11%
same,growth inhibition,[12]; at 100.0 µM,45%
same,growth inhibition,[13]; at 1.2 µM,-4%
same,growth inhibition,[13]; at 3.7 µM,-7%
same,growth inhibition,[13]; at 11.0 µM,-5%
same,growth inhibition,[13]; at 33.0 µM,0%
same,growth inhibition,[13]; at 100.0 µM,40%
same,growth inhibition,[14]; [17],31%
same,growth inhibition,[14]; [18],31%
same,growth inhibition,[14]; at 50.0 µM,65.2%
same,growth inhibition,[15]; at 1.2 µM,-3%
same,growth inhibition,[15]; at 3.7 µM,-15%
same,growth inhibition,[15]; at 11.0 µM,8%
same,growth inhibition,[15]; at 33.0 µM,3%
same,growth inhibition,[15]; at 100.0 µM,35%
O=C(NCCCl)Sc1ccc(Cl)cc1,growth inhibition,[16]; at 1.2 µM,3%
same,growth inhibition,[16]; at 3.7 µM,7%
same,growth inhibition,[16]; at 11.0 µM,10%
same,growth inhibition,[16]; at 33.0 µM,55%
same,growth inhibition,[16]; at 100.0 µM,99% (active)
same,growth inhibition,[2]; at 1.2 µM,3%
same,growth inhibition,[2]; at 3.7 µM,7%
same,growth inhibition,[2]; at 11.0 µM,22%
same,growth inhibition,[2]; at 33.0 µM,56%
same,growth inhibition,[2]; at 100.0 µM,90% (active)
same,growth inhibition,[3]; at 1.2 µM,1%
same,growth inhibition,[3]; at 3.7 µM,-2%
same,growth inhibition,[3]; at 11.0 µM,-2%
same,growth inhibition,[3]; at 33.0 µM,30%
same,growth inhibition,[3]; at 100.0 µM,71% (active)
same,growth inhibition,[4]; at 1.2 µM,4%
same,growth inhibition,[4]; at 3.7 µM,-7%
same,growth inhibition,[4]; [17],-166%
same,growth inhibition,[4]; at 11.0 µM,7%
same,growth inhibition,[4]; at 33.0 µM,55%
same,growth inhibition,[4]; [18],85% (active)
same,growth inhibition,[4]; at 50.0 µM,95.2% (active)
same,growth inhibition,[4]; at 100.0 µM,98% (active)
same,growth inhibition,[5]; at 1.2 µM,1%
same,growth inhibition,[5]; at 3.7 µM,1%
same,growth inhibition,[5]; [17],-52%
same,growth inhibition,[5]; at 11.0 µM,-10%
same,growth inhibition,[5]; at 33.0 µM,13%
same,growth inhibition,[5]; [18],82% (active)
same,growth inhibition,[5]; at 50.0 µM,99.3% (active)
same,growth inhibition,[5]; at 100.0 µM,85% (active)
same,growth inhibition,[6]; at 1.2 µM,-1%
same,growth inhibition,[6]; at 3.7 µM,-7%
same,growth inhibition,[6]; at 11.0 µM,2%
same,growth inhibition,[6]; at 33.0 µM,33%
same,growth inhibition,[6]; at 100.0 µM,75% (active)
same,growth inhibition,[8]; at 1.2 µM,-1%
same,growth inhibition,[8]; at 3.7 µM,-2%
same,growth inhibition,[8]; at 11.0 µM,-2%
same,growth inhibition,[8]; at 33.0 µM,9%
same,growth inhibition,[8]; at 100.0 µM,60%
same,growth inhibition,[9]; [17],-67%
same,growth inhibition,[9]; [18],8%
same,growth inhibition,[9]; at 50.0 µM,42.8%
same,growth inhibition,[10]; at 1.2 µM,2%
same,growth inhibition,[10]; at 3.7 µM,0%
same,growth inhibition,[10]; [17],-71%
same,growth inhibition,[10]; at 11.0 µM,1%
same,growth inhibition,[10]; at 33.0 µM,29%
same,growth inhibition,[10]; [18],84% (active)
same,growth inhibition,[10]; at 50.0 µM,96.2% (active)
same,growth inhibition,[10]; at 100.0 µM,91% (active)
same,growth inhibition,[11]; at 1.2 µM,1%
same,growth inhibition,[11]; at 3.7 µM,0%
same,growth inhibition,[11]; at 11.0 µM,0%
same,growth inhibition,[11]; at 33.0 µM,30%
same,growth inhibition,[11]; at 100.0 µM,92% (active)
same,growth inhibition,[12]; at 1.2 µM,-5%
same,growth inhibition,[12]; at 3.7 µM,1%
same,growth inhibition,[12]; at 11.0 µM,2%
same,growth inhibition,[12]; at 33.0 µM,19%
same,growth inhibition,[12]; at 100.0 µM,93% (active)
same,growth inhibition,[13]; at 1.2 µM,0%
same,growth inhibition,[13]; at 3.7 µM,13%
same,growth inhibition,[13]; at 11.0 µM,22%
same,growth inhibition,[13]; at 33.0 µM,60%
same,growth inhibition,[13]; at 100.0 µM,90% (active)
same,growth inhibition,[14]; [17],-141%
same,growth inhibition,[14]; [18],84% (active)
same,growth inhibition,[14]; at 50.0 µM,97.8% (active)
same,growth inhibition,[15]; at 1.2 µM,0%
same,growth inhibition,[15]; at 3.7 µM,3%
same,growth inhibition,[15]; at 11.0 µM,5%
same,growth inhibition,[15]; at 33.0 µM,44%
same,growth inhibition,[15]; at 100.0 µM,93% (active)
